This passage reports composite z-score and z-score results from PubChem BioAssay.

A short description of assay [1]: small molecules captured by biotinylated probe aFSTL3 – biochemical, small-molecule microarray, fluorescence 635/667, stem cell growth factor project, primary screen (AID 1064).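 Further: measures binding of the biotinylated anti-FSTL3 antibody to printed compounds.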 Particulars: higher = more signal.
Assay [2] in a line: binders from COS7 lysate, DM2A8 probe, primary screen, torsin A project, cell lysate, small-molecule microarray, fluorescence 635/667 (AID 1065). As to conditions: higher = more signal, COS7 lysate expressing mutant human TOR1A.
A short description of assay [3]: small molecules captured by biotinylated probe aFGF2 – biochemical, small-molecule microarray, fluorescence 635/667, stem cell growth factor project, primary screen (AID 1067).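 Further: measures binding of biotinylated aFGF2 protein to printed compounds on slides; z-score merges feature fluorescence and signal-to-noise across triplicate slides.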 Particulars: higher = more signal.
Assay [4] in a line: small molecules captured by biotinylated probe aFGF10 – biochemical, small-molecule microarray, fluorescence 635/667, stem cell growth factor project, primary screen (AID 1071).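 Further: score merges 667 nm spot intensity and signal to noise from triplicate slides.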 Particulars: higher = more signal.
Assay [5] concerns the target Neurogenic locus notch homolog protein 2 (Homo sapiens) (UniProt Q04721). The assay can be described thus: small molecules binding Notch2 protein – biochemical, small-molecule microarray, 635 nm fluorescence, stem cell growth factors, primary screen (AID 1073). Particulars: higher = more signal.
The target in assay [6] is Pro-neuregulin-1, membrane-bound isoform (Homo sapiens) (UniProt Q02297). The assay can be described thus: small molecules binding neuregulin-1 protein – biochemical, small-molecule microarray, fluorescence 635/667, psychiatric disease protein project, primary screen (AID 1075).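 Further: score combines 667 nm spot fluorescence with signal to noise.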 Particulars: NRG1 binding, 635 nm fluorescence, higher = more signal.
Pro-neuregulin-1, membrane-bound isoform (Homo sapiens), sequence (Q02297 whole entry, looked up, the tested form may be a part, canonical isoform): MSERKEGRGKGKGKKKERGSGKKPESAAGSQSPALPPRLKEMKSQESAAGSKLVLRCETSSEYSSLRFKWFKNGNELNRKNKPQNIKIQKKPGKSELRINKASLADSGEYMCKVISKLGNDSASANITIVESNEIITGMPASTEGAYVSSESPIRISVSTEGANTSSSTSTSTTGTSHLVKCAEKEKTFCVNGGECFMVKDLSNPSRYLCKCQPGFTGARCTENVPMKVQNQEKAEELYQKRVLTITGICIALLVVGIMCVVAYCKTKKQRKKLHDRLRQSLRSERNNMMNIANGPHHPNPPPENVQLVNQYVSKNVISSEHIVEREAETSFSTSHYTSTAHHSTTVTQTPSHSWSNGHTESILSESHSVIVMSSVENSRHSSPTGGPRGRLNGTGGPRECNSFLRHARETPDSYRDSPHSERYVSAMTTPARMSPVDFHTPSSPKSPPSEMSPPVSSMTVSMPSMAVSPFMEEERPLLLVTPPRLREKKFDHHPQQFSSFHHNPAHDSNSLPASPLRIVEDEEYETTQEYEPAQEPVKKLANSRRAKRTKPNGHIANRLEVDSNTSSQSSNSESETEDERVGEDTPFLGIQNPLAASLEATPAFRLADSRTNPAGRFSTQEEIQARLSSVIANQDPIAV
For assay [7], the system named is Neuregulin-1 EGF-like domain. The assay is described as follows: small molecules binding NRG1 EGF domain – biochemical, small-molecule microarray, 635 nm fluorescence, primary screen (AID 1081).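 Further: binding of the protein to compounds printed on small-molecule microarray slides.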 Particulars: higher = more signal.
A short description of assay [8]: FRG1 expression reporter modulators in myotubes – cell-based, C2C12 myotubes, firefly/Renilla luciferase, luminescence, FRG1 inhibition for FSHD, primary screen (AID 1084). As to conditions: FRG1 promoter luciferase, higher = more signal, called active from +8 up or from −8 down.
Assay [9] is described as follows: small molecules captured by biotinylated probe aFST – biochemical, small-molecule microarray, fluorescence 635/667, stem cell growth factor project, primary screen (AID 1086).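 Further: score merges 667 nm fluorescence with signal-to-noise of each printed compound spot.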 As to conditions: higher = more signal.
The nature of assay [10]: binders of probe aHhip on microarray, primary screen, stem cell growth factor project, biochemical, small-molecule microarray, fluorescence 635/667 (AID 1087).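 Further: score merges spot fluorescence at 667nm with spot signal to noise ratio.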 Particulars: higher = more signal.
Assay [11] deals with PRMT1 (protein arginine N-methyltransferase 1). The assay can be described thus: small molecules binding arginine methyltransferase PRMT1 – biochemical, small-molecule microarray, 635 nm fluorescence, primary screen (AID 1088).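 Further: binding of Prmt1 protein to compounds spotted on small-molecule microarray slides.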 As to conditions: higher = more signal.
A short description of assay [12]: growth effects on S. cerevisiae YJM789 – YJM789 clinical isolate, OD600, 24 h, basal, primary screen (AID 1089).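 Further: growth of clinical yeast isolate S. cerevisiae YJM 789 seeded 1000 cells per well; test concentration not given here.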 Particulars: higher = more signal, called active from +8 up or from −8 down.
A short description of assay [13]: S. pombe growth modifiers, basal conditions – strain 972, OD600, 24 h, no modulator, primary screen (AID 1090).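 Further: basal condition with compound alone and no growth modifier present; test concentration not given here.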 Particulars: S. pombe 972 growth, higher = more signal, called active from +8 up or from −8 down.
Assay [14] is described as follows: budding yeast growth modifiers under rapamycin – strain BY4716, OD600, 96 h, primary screen (AID 1091). Further: test concentration not given here. Particulars: S. cerevisiae BY4716 + rapamycin, higher = more signal, called active from +8 up or from −8 down.
In assay [15] the target is Torsin-1A-interacting protein 2 (Homo sapiens) (UniProt Q8NFQ8). The assay is described as follows: small molecules binding lysate-expressed LULL1 – cell lysate, human LULL1 lysate, 635/667 nm fluorescence, primary screen (AID 1092).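 Further: probe is lysate of COS7 cells overexpressing human LULL1; score merges per-feature 667 nm fluorescence with signal-to-noise.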 Particulars: small-molecule microarray, hLULL1 lysate binding, 635 nm fluorescence; higher = more signal.
Torsin-1A-interacting protein 2 (Homo sapiens), sequence (Q8NFQ8 whole entry, looked up): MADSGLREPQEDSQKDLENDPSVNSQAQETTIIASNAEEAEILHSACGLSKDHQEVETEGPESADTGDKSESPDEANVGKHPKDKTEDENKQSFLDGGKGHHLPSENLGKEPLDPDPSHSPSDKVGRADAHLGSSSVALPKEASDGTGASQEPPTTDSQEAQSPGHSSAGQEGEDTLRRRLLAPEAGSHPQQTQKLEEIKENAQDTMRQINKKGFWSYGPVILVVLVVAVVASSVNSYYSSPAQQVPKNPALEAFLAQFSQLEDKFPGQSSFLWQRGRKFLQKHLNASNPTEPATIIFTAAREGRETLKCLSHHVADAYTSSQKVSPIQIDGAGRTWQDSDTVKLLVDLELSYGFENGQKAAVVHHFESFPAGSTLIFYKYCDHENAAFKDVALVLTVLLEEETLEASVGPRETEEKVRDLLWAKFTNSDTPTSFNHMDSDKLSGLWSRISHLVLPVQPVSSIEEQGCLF
Assay [16] can be described thus: optical density change of DRC41 E. coli – strain DRC41, OD650, 24 h, E. coli filamentation project, primary screen (AID 1093).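 Further: MC1000 strain lacking acrAB efflux and sulA so SOS filamentation is blocked; test concentration not given here.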 Particulars: E. coli DRC41 growth, higher = more signal, called active from +8 up or from −8 down.
Assay [17] in a line: probe aLefty2 binding to arrayed compounds – biochemical, biotinylated probe, 635/667 nm fluorescence, primary screen (AID 1094).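 Further: score merges spot fluorescence near 667 nm with spot signal-to-noise ratio.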 Particulars: small-molecule microarray, higher = more signal.
Assay [18] concerns Noggin (protein binding on small-molecule microarray). The assay can be described thus: small molecules binding Noggin protein – biochemical, 635/667 nm fluorescence, primary screen (AID 1095).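 Further: score merges 667 nm feature fluorescence with signal to noise over triplicate slides.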 As to conditions: 635 nm fluorescence, higher = more signal.
The target of assay [19] is Neurogenic locus notch homolog protein 3 (Homo sapiens) (UniProt Q9UM47). The assay is described as follows: small molecules binding NOTCH3 protein – biochemical, 635/667 nm fluorescence, primary screen (AID 1096). As to conditions: small-molecule microarray, 635 nm fluorescence, higher = more signal.
Neurogenic locus notch homolog protein 3 (Homo sapiens), sequence (Q9UM47 whole entry, looked up): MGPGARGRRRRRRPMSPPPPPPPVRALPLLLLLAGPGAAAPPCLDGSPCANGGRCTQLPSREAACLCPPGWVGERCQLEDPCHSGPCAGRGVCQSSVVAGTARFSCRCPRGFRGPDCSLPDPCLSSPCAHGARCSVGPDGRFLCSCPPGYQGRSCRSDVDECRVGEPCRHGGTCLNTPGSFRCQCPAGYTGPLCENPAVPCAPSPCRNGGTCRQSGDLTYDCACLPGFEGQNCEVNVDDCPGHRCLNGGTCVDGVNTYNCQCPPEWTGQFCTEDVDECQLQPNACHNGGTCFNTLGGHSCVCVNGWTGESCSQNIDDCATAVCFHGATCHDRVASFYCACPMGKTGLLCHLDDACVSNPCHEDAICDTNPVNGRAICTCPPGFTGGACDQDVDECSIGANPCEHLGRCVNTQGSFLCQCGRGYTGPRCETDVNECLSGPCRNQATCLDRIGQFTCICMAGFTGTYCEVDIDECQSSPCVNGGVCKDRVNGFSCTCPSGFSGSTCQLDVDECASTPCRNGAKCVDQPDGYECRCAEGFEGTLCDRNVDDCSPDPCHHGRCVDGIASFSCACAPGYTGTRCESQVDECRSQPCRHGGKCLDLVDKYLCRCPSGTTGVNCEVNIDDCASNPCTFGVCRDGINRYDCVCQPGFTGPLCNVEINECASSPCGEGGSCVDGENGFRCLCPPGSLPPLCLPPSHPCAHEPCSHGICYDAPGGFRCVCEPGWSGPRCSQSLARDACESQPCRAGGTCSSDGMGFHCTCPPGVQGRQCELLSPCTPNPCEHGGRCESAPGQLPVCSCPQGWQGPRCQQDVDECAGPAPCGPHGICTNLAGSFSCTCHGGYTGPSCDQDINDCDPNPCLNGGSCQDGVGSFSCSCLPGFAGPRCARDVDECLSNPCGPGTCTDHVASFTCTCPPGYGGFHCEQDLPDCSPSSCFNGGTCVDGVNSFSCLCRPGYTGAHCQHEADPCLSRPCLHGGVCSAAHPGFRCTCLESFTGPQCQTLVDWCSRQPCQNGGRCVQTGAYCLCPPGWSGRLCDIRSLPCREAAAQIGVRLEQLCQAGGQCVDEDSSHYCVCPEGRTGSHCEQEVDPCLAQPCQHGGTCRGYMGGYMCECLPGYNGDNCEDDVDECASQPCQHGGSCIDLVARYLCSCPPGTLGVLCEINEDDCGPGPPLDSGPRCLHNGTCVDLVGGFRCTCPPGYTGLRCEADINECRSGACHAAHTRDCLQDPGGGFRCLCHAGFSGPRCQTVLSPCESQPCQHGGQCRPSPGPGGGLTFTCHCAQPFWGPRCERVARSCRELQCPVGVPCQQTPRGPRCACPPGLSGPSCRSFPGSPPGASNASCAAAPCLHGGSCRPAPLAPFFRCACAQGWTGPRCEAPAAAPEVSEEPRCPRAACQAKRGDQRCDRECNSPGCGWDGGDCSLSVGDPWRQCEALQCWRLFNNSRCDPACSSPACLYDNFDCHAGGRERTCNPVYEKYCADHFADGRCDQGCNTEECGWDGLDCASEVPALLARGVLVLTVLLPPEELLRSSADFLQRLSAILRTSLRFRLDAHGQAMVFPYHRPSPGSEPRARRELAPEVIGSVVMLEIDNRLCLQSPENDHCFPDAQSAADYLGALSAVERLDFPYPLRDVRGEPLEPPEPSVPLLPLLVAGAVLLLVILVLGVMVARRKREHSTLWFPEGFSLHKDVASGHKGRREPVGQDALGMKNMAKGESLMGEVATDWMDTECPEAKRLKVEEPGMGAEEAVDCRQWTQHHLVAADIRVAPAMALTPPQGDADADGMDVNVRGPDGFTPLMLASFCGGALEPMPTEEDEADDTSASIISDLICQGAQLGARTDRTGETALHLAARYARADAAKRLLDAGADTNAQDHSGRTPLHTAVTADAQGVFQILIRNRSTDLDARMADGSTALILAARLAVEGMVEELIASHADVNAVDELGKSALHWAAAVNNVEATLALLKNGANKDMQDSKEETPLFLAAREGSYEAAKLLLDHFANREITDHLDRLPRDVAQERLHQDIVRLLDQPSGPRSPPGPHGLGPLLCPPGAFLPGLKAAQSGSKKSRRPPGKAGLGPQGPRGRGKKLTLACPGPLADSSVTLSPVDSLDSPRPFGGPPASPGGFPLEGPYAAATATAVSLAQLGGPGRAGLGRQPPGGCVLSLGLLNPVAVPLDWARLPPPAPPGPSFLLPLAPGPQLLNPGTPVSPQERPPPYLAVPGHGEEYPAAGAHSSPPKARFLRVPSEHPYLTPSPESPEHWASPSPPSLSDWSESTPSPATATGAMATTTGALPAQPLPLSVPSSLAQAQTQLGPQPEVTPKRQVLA
Assay [20] is described as follows: probe aEGFR binding to arrayed compounds – biochemical, biotinylated probe, 635/667 nm fluorescence, primary screen (AID 1097).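 Further: probe is a biotinylated anti-EGFR antibody binding compounds printed on slides; score combines fluorescence near 667 nm and signal to noise of each spot.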 Particulars: small-molecule microarray, higher = more signal.

Activity calls are given as the source filed them.

For `C[C@H]1NC(=O)[C@@H](C)NC(=O)[C@@]23C(=O)N[C@@H](Cc4ccccc4)C2[C@H](C)[C@@]2(C)O[C@H]2C3/C=C/C/C=C\CNC1=O` (stereo not given in full), the composite z-score was -0.372 in assay [1]; -0.0794 in assay [2]; -0.083 in [3]; -0.167 in assay [4]; -0.269 in assay [5]; 0.631 in assay [6]. The composite z-score in [7] was 0.812; in assay [9] it was -0.41; in assay [10], -0.34; in assay [11], -0.0842; in assay [15], -0.968; in assay [17], -0.142. Moreover, the figures for the composite z-score in assay [18], in [19] and in assay [20] were -0.142, -0.129 and -0.131, respectively. In addition, the z-score in [8] is 0.0028 (inactive); in assay [12], 1 (inactive); in assay [13] it was -0.696 (inactive); in [14], 0.581 (inactive); in assay [16], 2.41 (inactive).

On to `CC1=C([C@H](O)CCc2ccccc2)[C@H](CO)[C@@H]2C(=O)N(Cc3ccccc3)C(=O)[C@@H]2C1`, for which the composite z-score was -0.183 in [1]; 0.0897 in assay [2]; 0.0137 in [3]; 0.216 in [4]; 0.585 in assay [5]; 0.181 in [6]. The composite z-score in assay [7] was -0.107; in [9] it was 0.0747; in assay [10], -0.174; in assay [11], -0.262; in assay [15], -0.2; in assay [17], 0.0769. Moreover, the composite z-score was 0.932 in [18], 0.497 in assay [19] and -0.085 in assay [20]. The z-score was -0.69 (inactive) in [8]; -0.466 (inactive) in assay [12]; -1.41 (inactive) in assay [13]; -0.873 (inactive) in [14]; 1.72 (inactive) in assay [16].

As for `CCCN1C(=O)[C@@]2(CCS(=O)(=O)c3ccccc3)N=C(c3ccc(OCCCO)cc3)O[C@H]2c2ccccc21`, the composite z-score in assay [1] is 0.309; in [2], 0.437; in assay [3], 0.0127; in assay [4], 0.136; in assay [5], 0.728; in assay [6] it was 1.72. In addition, the composite z-score in assay [7] came out at 1.36; in assay [9] it was 0.328; in assay [10], 0.0722; in assay [11] it was 1.53; in assay [15], 2.8; in assay [17] it was 0.0686. The values for the composite z-score in assay [18], in assay [19] and in assay [20] were 1.03, 1.09 and -0.0118, respectively. Also, the z-score in assay [8] was -3.15 (inactive); in assay [12], 0.817 (inactive); in assay [13] it was 0.69 (inactive); in [14] it was 4.5 (inactive); in assay [16], 0.341 (inactive).

In the case of `COc1cccc([C@@H]2[C@@H](C)CC[C@H]3C(=O)N4[C@H](c5cccc(OC)c5)[C@@H](C)CC[C@H]4C(=O)N23)c1`, the composite z-score in [1] is -0.197; in assay [2], 0.683; in [3] it was -0.0355; in assay [4] it was 0.483; in assay [5] it was 1.01; in assay [6] it was 0.25. Also, the composite z-score was 0.285 in [7]; 0.0794 in assay [9]; -0.0994 in [10]; 0.606 in assay [11]; 0.474 in assay [15]; -0.138 in assay [17]. Also, the composite z-score is 0.603 in assay [18], 1.05 in assay [19] and -0.0082 in assay [20]. In addition, the z-score in assay [8] is -1.21 (inactive); in assay [12], -2.34 (inactive); in assay [13], -1.46 (inactive); in assay [14] it was -0.616 (inactive); in [16], 0.368 (inactive).

For `C=C(/C(=C/C[C@@H](OC(=O)c1ccncc1)c1ccc(CO)o1)c1cnc2ccccc2c1)C(C)C`, the composite z-score in assay [1] is 0.358; in assay [2], 0.522; in assay [3] it was -0.0767; in assay [4], 1.02; in assay [5] it was 1.52; in assay [6], 1.15. The composite z-score in assay [7] is 1.04; in [9], 0.398; in assay [10], -0.0994; in [11] it was 1.54; in assay [15] it was 1.1; in assay [17] it was -0.0569. The composite z-score in [18] was 1.08; in [19] it was 1.09; in [20], 0.0009. Also, the z-score is -0.493 (inactive) in [8]; -0.0873 (inactive) in assay [12]; -2.27 (inactive) in assay [13]; -0.147 (inactive) in [14]; 1.23 (inactive) in [16].
